Measurements reported in PubChem BioAssay (NCI).
Compounds without any hit were thinned out: in the full panel of roughly 79,000, 15% have a hit. A number with no mark means an inactive call. Active and inactive are the calls of the source. No stated cut-off is given here; in the data, active means growth inhibition above about 70%; inactive means the rest.

Test: NCI Yeast Anticancer Drug Screen. Data for the cln2 rad14 strain (AID 165);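 further: 0% = growth equal to vehicle treated cultures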
Details: S. cerevisiae cln2 rad14 strain, at 50.0 µM, hits give high values
How it was run: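 Growth of compound-exposed yeast (cln2 rad14 genotype) measured and expressed as inhibition relative to vehicle.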

| SMILES | growth inhibition |
| --- | --- |
| CC(=O)NNc1nc(C)c(C(=O)NNC(=O)C(=O)Nc2c(C)cccc2C(C)C)s1 | 9% |
| COc1cc(C2CC(=O)c3ccccc3O2)ccc1O (stereo not drawn) | 88.7% (active) |
| CCC1CCC2C3CC=C4CC(OC(C)=O)C(N)CC4(C)C3CCC12C (stereo not drawn) | 91.3% (active) |
| COc1ccccc1C1c2cc3c(cc2OC(N2CCOCC2)C1C)OCO3 (stereo not drawn) | 18.3% |
| O=C1C=C/C(=C(/c2ccc(O)c(O)c2)c2ccccc2S(=O)(=O)O)C=C1O | 15.9% |
| N#CSC#Cc1ccc(C#CSC#N)cc1 | 87.5% (active) |
| Cc1c2ccccc2c(CCl)c2ccc3ccccc3c12 | 97.5% (active) |
| Oc1ccc(C(=C(Br)c2ccccc2)c2ccc(O)cc2)cc1 | 89.5% (active) |
| Clc1ccc(/C=N/Nc2c3ccccc3nc3ccccc23)c(Cl)c1 | 28.5% |
| CCCC#CCCOC(=O)c1cc([N+](=O)[O-])cc([N+](=O)[O-])c1 | 98.9% (active) |
| CCOc1ccc2c(c1)n([O-])c1ccccc1[n+]2=O | 98.1% (active) |
| COc1ccc(/C(Cl)=C(\c2ccc(OCCN(C)C)cc2)c2ccc(OC(=O)C(C)(C)C)cc2)cc1 | 60.4% |
| CCCCCCCCCCCCCCCCSC(=NC)NC | 98.2% (active) |
| N#Cc1ccc(Oc2nc3ccccc3nc2-c2ccccc2)cc1 | 62.8% |
| Cc1ccc2c(c1)nc1n2C(N)=Nc2ccccc2S1 | 37.8% |
| COc1cc(NCc2ccc3nc(-c4ccccc4)c(N)nc3c2)cc(OC)c1OC | 16.6% |
| O=C(OCCC1CCCCC1)c1cc([N+](=O)[O-])cc([N+](=O)[O-])c1 | 80.5% (active) |
| O=C1c2ccc3ccccc3c2CCC1[n+]1ccc2ccccc2c1 (stereo not drawn) | 83.6% (active) |
| Cc1cc(NC(=S)SCc2ccc(Cl)cc2)c([N+](=O)[O-])cc1C | 94.3% (active) |
| N#CC(O)C(Br)(Br)Br (stereo not drawn) | 21.9% |

| SMILES | growth inhibition |
| --- | --- |
| C[CH2][Ge]([CH2]C)[CH2]C.C[CH2][Ge]([Cl])[CH2]C.C[CH2][Ge][CH2]C | 97% (active) |
| COC1C(=[N+]=[N-])C(=O)NC(=O)N1C1OC(COC(c2ccccc2)(c2ccccc2)c2ccccc2)C(O)C1O (stereo not drawn) | 77.2% (active) |
| CC(=O)Oc1ccc(C)c(C(C)C(Cl)(Cl)Cl)c1 (stereo not drawn) | 52.5% |
| OC(c1ccccc1)c1cccc(Br)c1 (stereo not drawn) | 42.6% |
| CC/C(=C1\C=CC(=O)S1)C(CC)c1ccc(OC(C)=O)cc1 (stereo not drawn) | 70.2% (active) |
| COc1ccc(/C=C2/C(=O)NC3SC=C(c4cccc([N+](=O)[O-])c4)N23)cc1 (stereo not drawn) | 11.4% |
| O=C1O/C(=C2\OC(=O)c3ccccc32)c2ccccc21 | 47.8% |
| Clc1ncccc1-n1cccc1/C=N\N=C/c1cccn1-c1cccnc1Cl | 30.4% |
| Clc1nc2cc3nc(Cl)c(Cl)nc3cc2nc1Cl | 30.1% |
| CC(=O)c1c2c(cc3c1CC1(Cc4cc5c(cc4C1)C(=O)CCC5)C3)CCCC2 (stereo not drawn) | 8.4% |
| CCCCOS(=O)(=O)c1ccc(C)cc1 | 25.1% |
| C[N+]1(c2ccccc2)C=C(c2ccccc2)SC1=S (stereo not drawn) | 23.4% |
| COc1ccc(/C=N/N=c2\[nH][nH]/c(=N\N=C\c3ccc(OC)c4ccccc34)c3ccccc23)c2ccccc12 | 37.6% |
| CCCCCCCCCCCCCCCCN | 98.8% (active) |
| CCCCCCCCCCCC[S+](C)C | 41% |
| CP(=O)(c1ccccc1)c1ccccc1 | 6.05% |
| CCCCCCCCCCCC(=O)OC/C=C/COC(=O)c1ccccc1 | 69.3% |
| O=C(O)CCC(O)=C1S(=O)(=O)OCCOS1(=O)=O | 47.7% |
| CCOC(=O)C1SC(=Nc2cccc(Cl)c2C)N=C1C (stereo not drawn) | 86% (active) |

Test: NCI Yeast Anticancer Drug Screen. Data for the bub3 strain (AID 167)
Details: S. cerevisiae bub3 mutant strain, at 5.0 µM (retest, dose inferred, filed as 0.5), hits give high values
How it was run: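 Yeast carrying a defined mutation is treated with each compound, and growth is compared with that of vehicle-exposed cells to give inhibition.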

| SMILES | growth inhibition |
| --- | --- |
| CC(=O)NNc1nc(C)c(C(=O)NNC(=O)C(=O)Nc2c(C)cccc2C(C)C)s1 | 4% |
| COc1cc(C2CC(=O)c3ccccc3O2)ccc1O (stereo not drawn) | 26% |
| CCC1CCC2C3CC=C4CC(OC(C)=O)C(N)CC4(C)C3CCC12C (stereo not drawn) | -5% |
| COc1ccccc1C1c2cc3c(cc2OC(N2CCOCC2)C1C)OCO3 (stereo not drawn) | 18% |
| O=C1C=C/C(=C(/c2ccc(O)c(O)c2)c2ccccc2S(=O)(=O)O)C=C1O | -40% |
| N#CSC#Cc1ccc(C#CSC#N)cc1 | 99% (active) |
| Cc1c2ccccc2c(CCl)c2ccc3ccccc3c12 | 99% (active) |
| Oc1ccc(C(=C(Br)c2ccccc2)c2ccc(O)cc2)cc1 | 99% (active) |
| Clc1ccc(/C=N/Nc2c3ccccc3nc3ccccc23)c(Cl)c1 | -12% |
| CCCC#CCCOC(=O)c1cc([N+](=O)[O-])cc([N+](=O)[O-])c1 | -11% |
| CCOc1ccc2c(c1)n([O-])c1ccccc1[n+]2=O | 17% |
| COc1ccc(/C(Cl)=C(\c2ccc(OCCN(C)C)cc2)c2ccc(OC(=O)C(C)(C)C)cc2)cc1 | 20% |
| CCCCCCCCCCCCCCCCSC(=NC)NC | 84% (active) |
| N#Cc1ccc(Oc2nc3ccccc3nc2-c2ccccc2)cc1 | 5% |
| Cc1ccc2c(c1)nc1n2C(N)=Nc2ccccc2S1 | -16% |
| COc1cc(NCc2ccc3nc(-c4ccccc4)c(N)nc3c2)cc(OC)c1OC | 8% |
| O=C(OCCC1CCCCC1)c1cc([N+](=O)[O-])cc([N+](=O)[O-])c1 | 5% |
| O=C1c2ccc3ccccc3c2CCC1[n+]1ccc2ccccc2c1 (stereo not drawn) | -4% |
| Cc1cc(NC(=S)SCc2ccc(Cl)cc2)c([N+](=O)[O-])cc1C | 53% |
| N#CC(O)C(Br)(Br)Br (stereo not drawn) | -1% |

| SMILES | growth inhibition |
| --- | --- |
| C[CH2][Ge]([CH2]C)[CH2]C.C[CH2][Ge]([Cl])[CH2]C.C[CH2][Ge][CH2]C | 17% |
| COC1C(=[N+]=[N-])C(=O)NC(=O)N1C1OC(COC(c2ccccc2)(c2ccccc2)c2ccccc2)C(O)C1O (stereo not drawn) | 13% |
| CC(=O)Oc1ccc(C)c(C(C)C(Cl)(Cl)Cl)c1 (stereo not drawn) | -6% |
| OC(c1ccccc1)c1cccc(Br)c1 (stereo not drawn) | -3% |
| CC/C(=C1\C=CC(=O)S1)C(CC)c1ccc(OC(C)=O)cc1 (stereo not drawn) | -25% |
| COc1ccc(/C=C2/C(=O)NC3SC=C(c4cccc([N+](=O)[O-])c4)N23)cc1 (stereo not drawn) | 21% |
| O=C1O/C(=C2\OC(=O)c3ccccc32)c2ccccc21 | 1% |
| Clc1ncccc1-n1cccc1/C=N\N=C/c1cccn1-c1cccnc1Cl | 6% |
| Clc1nc2cc3nc(Cl)c(Cl)nc3cc2nc1Cl | 17% |
| CC(=O)c1c2c(cc3c1CC1(Cc4cc5c(cc4C1)C(=O)CCC5)C3)CCCC2 (stereo not drawn) | 32% |
| CCCCOS(=O)(=O)c1ccc(C)cc1 | -16% |
| C[N+]1(c2ccccc2)C=C(c2ccccc2)SC1=S (stereo not drawn) | 13% |
| COc1ccc(/C=N/N=c2\[nH][nH]/c(=N\N=C\c3ccc(OC)c4ccccc34)c3ccccc23)c2ccccc12 | 0% |
| CCCCCCCCCCCCCCCCN | 98% (active) |
| CCCCCCCCCCCC[S+](C)C | 41% |
| CP(=O)(c1ccccc1)c1ccccc1 | -22% |
| CCCCCCCCCCCC(=O)OC/C=C/COC(=O)c1ccccc1 | -5% |
| O=C(O)CCC(O)=C1S(=O)(=O)OCCOS1(=O)=O | -18% |
| CCOC(=O)C1SC(=Nc2cccc(Cl)c2C)N=C1C (stereo not drawn) | 34% |
